# Only some compounds are listed: those with a hit (about 2.5% of all), similar ones and a draw of the others.
# GALK inhibitor: qHTS Assay for Inhibitors of Human Galactokinase (GALK): NCGC Sytravon Library Screen; Potency, µM (series often up to 57.5 µM), without a hit: top-dose activity, negative = inhibition, most hits filed as inhibitors; P51570; 44,000 tested, under 10 active; recombinant GALK, Kinase-Glo ATP luminescence, 1 h;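 also: plate controls were full GALK reaction for no effect and reaction lacking GALK for full effect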
#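 Human GALK (5 nM) was incubated with 35 uM ATP and 100 uM galactose in 20 mM HEPES pH 8.0 with MgCl2, NaCl, DTT and BSA for 1 h at room temperature. Remaining ATP was measured by Kinase-Glo Plus luminescence.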
# FH mod: Identification of activators of human fumarate hydratase by quantitative high-throughput screening; FH coupled MDH/diaphorase resazurin fluorescence, 15 min; Potency, µM (doses to about 79.9 µM), inactives show at the top dose activity change, negative = inhibition, most hits filed as inhibitors; 54,000 tested, 0.22% active; also: potency is read from the fitted curve at half-maximal effect; % is scaled to controls: 0 for no effect and ±100 for the full control effect; the screen sought activators but most active calls are inhibition curves; nearly all actives have a fitted effect of over 45% in size
# Target sequence (P07954 whole entry, looked up): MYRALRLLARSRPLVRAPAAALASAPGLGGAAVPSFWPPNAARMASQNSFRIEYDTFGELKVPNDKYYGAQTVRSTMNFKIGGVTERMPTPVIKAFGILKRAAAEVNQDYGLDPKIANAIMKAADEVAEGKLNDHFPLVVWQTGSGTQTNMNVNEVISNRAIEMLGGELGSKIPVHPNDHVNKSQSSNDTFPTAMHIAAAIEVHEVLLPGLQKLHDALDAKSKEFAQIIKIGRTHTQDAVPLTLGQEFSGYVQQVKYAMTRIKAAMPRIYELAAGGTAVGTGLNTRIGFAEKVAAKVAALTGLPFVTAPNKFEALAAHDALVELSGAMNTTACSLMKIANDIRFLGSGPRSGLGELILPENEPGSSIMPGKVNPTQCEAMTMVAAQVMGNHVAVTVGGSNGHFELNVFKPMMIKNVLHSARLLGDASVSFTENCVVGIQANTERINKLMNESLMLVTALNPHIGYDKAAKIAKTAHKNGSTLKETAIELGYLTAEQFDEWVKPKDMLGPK
# NTMT1 inh: Primary qHTS for Inhibitors of N-terminal methyltransferase 1 (NTMT1): MTaseGlo Assay. Potency, µM (doses to about 114 µM), without a hit: at the top dose activity change, negative = inhibition, usual class: inhibitors. NTMT1 MTase-Glo SAH luminescence, purified enzyme. AID 1645870, 2021. 59,000 tested, 2.5% active;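 also: potency is read from the fitted curve at half-maximal effect; plate controls were DMSO vehicle for no effect and no enzyme for full effect; nearly all actives have a fitted effect of over 65% in size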
# Target sequence (Q9BV86 whole entry, looked up): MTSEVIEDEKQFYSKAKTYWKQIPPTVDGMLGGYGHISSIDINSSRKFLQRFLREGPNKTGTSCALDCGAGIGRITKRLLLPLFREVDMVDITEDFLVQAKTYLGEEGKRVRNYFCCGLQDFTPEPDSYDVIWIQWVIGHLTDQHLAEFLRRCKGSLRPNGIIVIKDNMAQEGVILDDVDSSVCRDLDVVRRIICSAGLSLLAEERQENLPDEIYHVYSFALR
# HTT promoter inh: Primary qHTS for Identification of Small Molecule Inhibitors of Huntingtin Promoter Activity; HEK293 HTT promoter firefly luciferase reporter, 24 h; Potency, µM (titrated, usually from 57.5 µM), for the others: at the highest dose activity change, negative = inhibition, actives largely listed as inhibitors; 48,000 tested, 0.93% active; also: potency is read from the fitted curve at half-maximal effect; nearly all actives have a fitted effect of over 50% in size
#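 HEK293 luciferase promoter-reporter cells (2,500/well) plated 24 h, then compounds added at up to 57.5 uM final for 24 h at 37 °C. Firefly luminescence by Dual-Glo, normalized to vehicle (0%) and zero RLU (-100%).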
# HTT-AS promoter: Primary qHTS for Identification of Small Molecule Activators of Huntingtin-Antisense Promoter Activity; HEK293 HTT-AS promoter firefly luciferase reporter, 24 h; response scale: percent change from vehicle, -100% = no light; Potency, µM (series often up to 57.5 µM), inactives show at the highest dose activity change, positive = activation, most hits filed as activators; 48,000 tested, 0.24% active; AID 1508624, 2021; also: potency is read from the fitted curve at half-maximal effect; nearly all actives have a fitted effect of over 55% in size
#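 Firefly luciferase readout (Dual-Glo, 10 min RT) after 24 h, 37 °C compound exposure (final up to 57.5 uM) of HEK293 reporter cells cultured 24 h beforehand; PTC124 at 50 uM final as control inhibitor; activity scaled vehicle 0%, zero RLU -100%.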
# DYRK1A KinaseGlo: Assay for Inhibitors of Dual-Specificity Tyrosine-(Y)-Phosphorylation Regulated Kinase 1A (Kinase-Glo assay); shares compounds with NTMT1 inh; recombinant DYRK1A, Kinase-Glo ATP depletion luminescence; Potency, µM (top dose mostly 76.9 µM), for inactives: top-dose activity change, negative = inhibition, usual class: inhibitors; 100 tested, 80% active; AID 2705, 2010
# Sfp PPTase inh: qHTS Assay for Inhibitos of Bacillus subtilis Sfp phosphopantetheinyl transferase (PPTase): Chemistry Optimization Followup | shares compounds with NTMT1 inh | purified Sfp PPTase enzyme activity, qHTS | Potency, µM (titrated, usually from 114 µM), for inactives: at the highest dose activity change, negative = inhibition, actives largely listed as inhibitors | 230 tested, 78% active | AID 540350, 2011
# HM489 growth: qHTS for Inhibitos of Bacillus subtilis Sfp phosphopantetheinyl transferase (PPTase): Chemistry Optimization Followup in B. Subtilis HM489; shares compounds with NTMT1 inh; B. subtilis HM489 (acpS-) growth, BacTiter-Glo, 5 h; Potency, µM (doses to about 114 µM), inactives show at the top dose activity change, negative = inhibition, actives largely listed as inhibitors; 220 tested, 50% active; AID 540353, 2011
# Sfp gel opt: Gel-Based Assay for Inhibitos of Bacillus subtilis Sfp phosphopantetheinyl transferase (PPTase): Chemistry Optimization Followup; shares compounds with NTMT1 inh; purified Sfp PPTase, gel-based product detection; Potency, µM (doses to about 250 µM), without a hit: top-dose activity change, negative = inhibition, hits mostly inhibitors; 220 tested, 54% active; AID 540355, 2011
# Sfp gel: qHTS Assay for Inhibitors of Bacillus subtilis Sfp phosphopantetheinyl transferase (PPTase): Gel Based Assay. shares compounds with NTMT1 inh. purified Sfp PPTase, gel-based product detection. Potency, µM (highest dose often 250 µM), for inactives: top-dose activity change, negative = inhibition, usual class: inhibitors. 45 tested, 90% active. AID 602362, 2012
# Sfp inh SAR2: qHTS Assay for Inhibitors of Bacillus subtilis Sfp phosphopantetheinyl transferase (PPTase): SAR Round 2 | shares compounds with NTMT1 inh | purified Sfp enzyme, PPTase activity, qHTS | Potency, µM (titrated, usually from 57.1 µM), for the others: at the top dose activity change, negative = inhibition, hits mostly inhibitors | 230 tested, 87% active | AID 602370, 2012
# hGST A1-1 inh: qHTS Assay for Inhibitors of Bacillus subtilis Sfp phosphopantetheinyl transferase (PPTase): SAR in hGST A1-1 | shares compounds with NTMT1 inh | hGST A1-1 enzyme activity counter-screen, qHTS | Potency, µM (series often up to 114 µM), for the others: at the highest dose activity change, negative = inhibition, hits mostly inhibitors | 55 tested, under 10 active | AID 602391, 2012
# HSD17B4 counter: Extended Characterization of HPGD Inhibitors: Counterscreen Against HSD17b4; shares compounds with NTMT1 inh; purified HSD17B4, estradiol/NAD+, NADH fluorescence; Potency, µM (series often up to 57.1 µM), for inactives: at the highest dose activity change, negative = inhibition, usual class: inhibitors; 230 tested, 10% active
# ALDH1A1 inh: Extended Characterization of HPGD Inhibitors: Counterscreen Against ALDH1A1. shares compounds with NTMT1 inh. recombinant ALDH1A1, NADH fluorescence, propionaldehyde/NAD+. Potency, µM (series often up to 57.1 µM), for inactives: at the highest dose activity change, negative = inhibition, actives largely listed as inhibitors. 230 tested, 93% active
# NNMT inh: Counterscreen qHTS for Inhibitors of N-terminal methyltransferase 1 (NTMT1): NNMT MTaseGlo assay; Potency, µM (series often up to 57.1 µM), without a hit: at the highest dose activity, negative = inhibition, hits mostly inhibitors; AID 1645878, 2021; 120 tested, 10% active; shares compounds with NTMT1 inh; NNMT MTase-Glo luminescence, SAH detection
# Numbers without * were called inactive; ? = inconclusive; . = no result shown; ! = not active in a repeat; [ ] = dose if it differs, or a comment. Calls follow the shape of the dose curve; as a rule, active = well fitted curve in the direction sought with a large enough effect; inconclusive = small, poorly fitted or top-dose-only effect, or another doubt; inactive = no such curve, though single readings can be large; an effect the other way counts as inactive or inconclusive.
SMILES,GALK inhibitor,FH mod,NTMT1 inh,HTT promoter inh,HTT-AS promoter,others
Cc1cccc(CNc2ncnc3ccc(-c4ccoc4)cc23)c1,.,.,8.1%,.,.,
Cc1ccc(S(=O)(=O)Nc2cc(-c3ccc(C#N)s3)ccc2C)cc1,.,.,20.7%,.,.,
CCN(CC)CCOc1ccccc1C(=O)CCc1ccccc1,.,4.9%[53.3 µM],23.7%[57.5 µM],-7.4%,-14.4%,
COc1ccc(-c2cc3c(C)nc(N)nc3n(C3CCC(OCCO)CC3)c2=O)cn1 (stereo unspecified),.,0.8%,-0.4%,?,-28.7%,NNMT inh=?
COc1ccnc(NC(=S)N2CCN(c3cccc(C(F)(F)F)n3)CC2)c1,.,.,?,.,.,Sfp PPTase inh=46.9µM*;HM489 growth=-15.1%;Sfp gel opt=?;Sfp inh SAR2=5.76µM*;HSD17B4 counter=23.8%;ALDH1A1 inh=8.57µM*
c1ccc(CNCc2ccc(CN3CCCNCCNCCCNCC3)cc2)nc1,.,.,23.2%,.,.,
CSC(Cc1ccc(Cl)cc1)C(=O)Nc1ccc(Cl)cc1C(=O)O (stereo unspecified),.,-36.9%,16.9%,.,.,Sfp inh SAR2=31.0%;hGST A1-1 inh=?;HSD17B4 counter=?;ALDH1A1 inh=24.1µM*
Cc1ccc2nc3sc(C(=O)NCCCN(C)C)cc3cc2c1,.,.,-6.5%[57.5 µM],.,.,
COc1ccnc(NC(=S)N2CCN(c3cccc(Cl)c3Cl)CC2)c1,.,.,?,.,.,Sfp PPTase inh=5.91µM*;HM489 growth=5.91µM*;Sfp gel opt=7.94µM*;Sfp gel=?;Sfp inh SAR2=1.02µM*;hGST A1-1 inh=-0.5%;HSD17B4 counter=0.2%;ALDH1A1 inh=3.83µM*
CC(=O)N1CCC[C@H]1C(=O)N[C@@H](Cc1cnc[nH]1)C(=O)N[C@@H](CO)C(=O)N[C@@H](CS)C(=O)N[C@@H](CC(N)=O)C(N)=O,.,.,12.5%,.,.,
Cc1occc1-c1ccc2ncnc(NCc3ncc[nH]3)c2c1,.,.,-11.8%,.,.,DYRK1A KinaseGlo=2.32µM*
CCOc1ccc(NC(=O)c2ccc3c(=O)n4c(nc3c2)CCCCC4)cc1,5.0%,-19.2%,3.3%,-10.4%,-10.6%,
CCn1c(N)c(C(=O)NC)c(=O)c2ccc(C#CC(C)(O)COC)nc21 (stereo unspecified),.,-1.2%,?,.,.,
Cc1nc(CNc2ncnc3ccc(-c4ccoc4)cc23)cs1,.,.,?,.,.,DYRK1A KinaseGlo=3.68µM*
CCOC(=O)c1ccoc1-c1ccc2ncnc(NCc3ncc[nH]3)c2c1,.,.,10.5%,.,.,DYRK1A KinaseGlo=?
NC(=NCCCCCCN=C(N)/N=C(\N)Nc1ccc(Cl)cc1)/N=C(\N)Nc1ccc(Cl)cc1,.,32.0%,25.1µM*!,?,-28.7%,NNMT inh=?
Cc1ccc(CNc2ncnc3ccc(-c4ccoc4C)cc23)o1,.,.,?,.,.,DYRK1A KinaseGlo=4.63µM*
Cc1ccnc(NC(=S)Nc2cccc(C(F)(F)F)c2)c1,.,.,0.1%,.,.,Sfp PPTase inh=10.2µM*;HM489 growth=11.8µM*;Sfp gel opt=2.1%;Sfp gel=?;Sfp inh SAR2=22.9µM*;hGST A1-1 inh=0.21µM*;HSD17B4 counter=-2.6%;ALDH1A1 inh=21.5µM*
c1c[nH]c(CNc2ncnc3ccc(-c4ccoc4)cc23)n1,.,.,1.6%,.,.,DYRK1A KinaseGlo=9.23µM*
COc1cccc(NC(=S)N2CCN(c3cccc(C(F)(F)F)n3)CC2)n1,.,.,?,.,.,Sfp PPTase inh=?;HM489 growth=?;Sfp gel opt=4.5%;Sfp inh SAR2=?;HSD17B4 counter=-4.8%;ALDH1A1 inh=4.82µM*
N#Cc1cccc(-c2nc(-c3cccnc3)no2)c1,.,0.2%[53.3 µM],1.9%[29.8 µM],.,.,

# Screening results as filed in PubChem BioAssay.
